25 molecules from PubChem BioAssay (NCATS) can be followed below.

The AC50 is the concentration at which the activity in the assay is half-maximal.

“And” between values parts separate entries of the source, which are not always exact repeats. Equal values may be shown once. Results filed as inconclusive are left out. For some assays here: Entries with a potency or affinity are not part of this list. The source made the active and inactive calls.

For assay [1] the following is noted: Ebola virus entry assay, green channel fluorescence.
For assay [2] the following is noted: Ebola virus entry assay, reporter ratio channel; AC50: Channel type: primary unless noted; outcome: Channel type: primary unless noted.
For assay [3] the following is noted: Ebola virus entry assay, blue channel (ratio component).
Assay [4] in a line: Immunotoxin (HA22) sensitization/mitigation study. Vehicle arm (PBS) (AID 1159510; call rule not given here; also: potency is read from the fitted curve at half-maximal effect). To be noted: cancer cells viability with PBS vehicle (HA22 study); series mostly up to 46.1 µM.
The nature of assay [5]: Immunotoxin (SS1P) sensitization/mitigation study. Vehicle arm (DMEM) (AID 1159513; call rule not given here; also: potency is read from the fitted curve at half-maximal effect). To be noted: cell viability with vehicle (DMEM); series mostly up to 46.1 µM.
A short description of assay [6]: qHTS assay for measurement of the activity of small molecule inhibitors on Zika virus induced Caspase-3 activity in human iPSC derived neural progenitor cells (hNPCs) (AID 1224857). Also: % of control where 0% means no effect; nearly all actives have a fitted effect of over 65% in size. The conditions noted are these: hNPCs ZIKV-induced caspase-3/7, Caspase-Glo luminescence, 6 h; series mostly up to 45.7 µM. A digest of the protocol: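 In medium with heparin 2 ug/ml and cyclopamine 2 uM, hNPCs (350 cells/well) received compound for one hour and then Zika virus at 2 FFU/cell; caspase activity was measured by Caspase-Glo 3/7 luminescence 6 h post-infection.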

Assay [7] in a line: qHTS assay for measurement of the activity of small molecule inhibitors on Zika virus induced Caspase-3 activity in human astrocytoma cells (AID 1224859).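 Also: plate controls were ZIKV-infected untreated cells for no effect and uninfected cells for full effect.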 The conditions noted are these: SNB-19 ZIKV-induced caspase-3/7, luminescence, 6 h; series mostly up to 45.7 µM. A digest of the protocol: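 A cell-based luminescent caspase-3/7 assay used SNB-19 cells infected with ZIKV (2 FFU/cell) for 6 h following 1 h compound pretreatment.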

A short description of assay [8]: qHTS assay to identify small molecule inhibitors of chordoma cells - UCH-1 (AID 1259355). Also: nearly all actives have a fitted effect of over 55% in size. Also: potency is read from the fitted curve at half-maximal effect. The conditions noted are these: UCH-1 chordoma viability, CellTiter-Glo, 48 h, combination; series mostly up to 46.1 µM. A digest of the protocol:
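Screening used approved and investigational drugs in 15-point titration against 800 seeded cells per well. A fixed combination of auranofin with camptothecin, doxorubicin, rubitecan and topotecan followed compound addition, and growth was scored by CellTiter-Glo after 48hr.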

Assay [9] can be described thus: qHTS assay to identify small molecule inhibitors of chordoma cells - UCH-2 (AID 1259356). Also: potency is read from the fitted curve at half-maximal effect. The conditions noted are these: UCH-2 chordoma viability, CellTiter-Glo ATP luminescence, 48 h; series mostly up to 46.1 µM.
Assay [10] in a line: High-throughput drug toxicity screening in the BPDCN cell line Gen2.2 (AID 1224824; call rule not given here;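 also: cells exposed to compounds for 48 h before reading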). To be noted: Gen2.2 BPDCN cells; at 45.8 µM (top of the series). A digest of the protocol:
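Seed 500 exponentially growing Gen2.2 cells/well; add compounds by pin tool; incubate 48 h, 37 °C, 5% CO2; add CellTiter-Glo, 15 min RT; read luminescence. % activity vs DMSO (100%) and bortezomib (0%).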

Assay [11] is described as follows: qHTS Screen of the MIPE 4.0 Collection Against Ewings Sarcoma (TC71) (AID 1259253). Also: nearly all actives have a fitted effect of over 40% in size. Also: potency is read from the fitted curve at half-maximal effect. To be noted: TC71 Ewing sarcoma viability, CellTiter-Glo, 48 h; series mostly up to 45.8 µM. A digest of the protocol:
(§1)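 Log-phase cells in RPMI with 5% FBS attached for 4 h, then received compounds as a titration for 48 h at 37C, 5% CO2. Viability was read by CellTiter-Glo luminescence and normalized to DMSO and no-cell wells.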
Background: Quantitative high-throughput screening tests each substance at several concentrations.

A short description of assay [12]: qHTS Screen of the MIPE 4.0 Collection Against Ewings Sarcoma (EW8) (AID 1259255). Also: nearly all actives have a fitted effect of over 35% in size. Also: potency is read from the fitted curve at half-maximal effect.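 As to viability: 100% = DMSO-treated cells and 0% = medium-only wells without cells.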 To be noted: EW8 Ewing sarcoma viability, CellTiter-Glo, 48 h; series mostly up to 45.8 µM. A digest of the protocol:
as §1

Assay [13] is described as follows: Identifying Small Molecule Inhibitors of Pancreatic Cancer Stem Cells (A2780, Spheroid) (AID 1259357).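 Also: spheroids pre-formed over 14 days in stem cell medium on hydrogel; compound exposure lasted 48 h before the ATP luminescence read; 100% = DMSO treated cells and 0% = wells without cells.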 The conditions noted are these: Potency: A2780 spheroid viability; series mostly up to 46.1 µM. A digest of the protocol: (§2)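 Viability is scored by CellTiter-Glo luminescence 48 h after dosing, expressed as percent activity against vehicle and no-cell references. Spheroid formats rely on cells cultured 14 days in stem cell media beforehand.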

Assay [14] in a line: Identifying Small Molecule Inhibitors of Pancreatic Cancer Stem Cells (SN12C, Adherent) (AID 1259358).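 Also: cell survival measured after 48 h of compound exposure.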 To be noted: viability/growth inhibition; series mostly up to 46.1 µM. An outline of the steps:
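Spheroids grown 14 days in stem cell media on hydrogel-coated nonadherent plates; 2D lines seeded directly. Compounds added after 4 h attachment, 48 h at 37C, 5% CO2; CellTiter-Glo luminescence normalized to DMSO (no inhibition) and no-cell wells (full inhibition).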

The nature of assay [15]: Identifying Small Molecule Inhibitors of Pancreatic Cancer Stem Cells (SN12C, Spheroid) (AID 1259360).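 Also: 100% = DMSO-treated cells and 0% = wells without cells.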 To be noted: Potency: SN12C spheroid viability; series mostly up to 46.1 µM. A digest of the protocol: as §2
The conditions of assay [16]: Ebola virus entry cell assay, ratio channel.

`CCCc1nc2c(C)cc(-c3nc4ccccc4n3C)cc2n1Cc1ccc(-c2ccccc2C(=O)O)cc1`: the outcome in assay [1], in assay [2] and in assay [3] was inactive. Also, in [4], the Potency was 26.4 µM (active). For the same molecule, the Potency result in assay [5] was “inactive”.

As for `Cn1cnc2c(F)c(Nc3ccc(Br)cc3Cl)c(C(=O)NOCCO)cc21`, the molecule was classed as inactive in [1], in [2] and in assay [3]. Further, the Potency entry in [4] and in assay [5] was “inactive” throughout.

Consider `CC1NCCOC1c1ccccc1` (configuration not stated), for which the molecule was classed as inactive in [1], in assay [2], in assay [3] and in [7]. Also, the Potency entry in [6], in assay [8] and in assay [9] was “inactive” in each case.

For the molecule `CNCC(O)c1ccc(O)cc1` (configuration not stated), the molecule was classed as inactive in assay [1], in [2], in assay [3] and in assay [7]. Besides, the cell viability, % of control (lower = more cytotoxic) in assay [10] is 145%. Besides, the Potency result in [11], in assay [12], in [8] and in assay [9] was “inactive” in each case.

As to `CC(C)NCC(O)c1ccccc1Cl` (configuration not stated), the molecule was classed as inactive in assay [1], in assay [2], in [3] and in [7]. The Potency result in assay [6], in [8] and in [9] was “inactive” throughout.

Consider `CCCC1CCCCN1` (configuration not stated), for which the result in assay [1], in [2], in assay [3] and in assay [7] was inactive. For the same molecule, the Potency result in [6], in [8] and in assay [9] was “inactive” in each case.

In the case of `CC(=O)SC[C@@H](C)C(=O)N1CCC[C@H]1C(=O)N[C@@H](Cc1ccccc1)C(=O)O`, the call in [1], in assay [2] and in assay [3] was inactive. Also, the Potency entry in assay [4] and in assay [5] was “inactive” throughout.

Regarding `CCN(CC)C(=O)N[C@@H]1C=C2c3cccc4[nH]cc(c34)C[C@@H]2N(C)C1`, the result in [1], in assay [3] and in [7] was inactive. Further, the half-maximal activity concentration (AC50) in assay [2] was 31.6 µM (active). Besides, the Potency result in assay [6], in assay [8] and in assay [9] was “inactive” in each case.

For `CN(C)CCc1ccc(O)cc1`, the call in assay [1], in assay [2], in assay [3] and in assay [7] was inactive. Besides, the cell viability, % of control (lower = more cytotoxic) in assay [10] was determined as 191%. The Potency entry in assay [6], in assay [12], in assay [8] and in assay [9] was “inactive” each time.

With `CCOP(=S)(OCC)Oc1cc(C)nc(C(C)C)n1`, the result in assay [1], in assay [2], in assay [3] and in [7] was inactive. The Potency entry in assay [6], in [8] and in assay [9] was “inactive” throughout.

On to `COC[C@@H](NC(C)=O)C(=O)NCc1ccccc1`, for which the call in assay [1], in assay [2], in [3] and in assay [7] was inactive. The cell viability, % of control (lower = more cytotoxic) in assay [10] worked out at 142%. Moreover, the Potency result in assay [6], in assay [11] and in assay [12] was “inactive” in each case.

For the molecule `OCCOc1ccccc1`, the call in [1], in [2], in assay [3] and in assay [7] was inactive. In addition, the Potency entry in assay [6], in [8] and in [9] was “inactive” throughout.

In the case of `N[C@@H](Cc1ccc(Oc2cc(I)c(O)c(I)c2)c(I)c1)C(=O)O`, the outcome in assay [1], in assay [2], in assay [3] and in assay [7] was inactive. The Potency result in [6], in assay [8] and in assay [9] was “inactive” in each case.

Regarding `CC(=O)[C@H]1CC[C@H]2[C@@H]3CC[C@H]4C[C@H](O)CC[C@]4(C)[C@H]3C(=O)C[C@]12C`, the molecule was classed as inactive in [1], in assay [2], in assay [3] and in assay [7]. Besides, the Potency entry in assay [6], in assay [8] and in [9] was “inactive” throughout.

For `CCN(CC)CCOC(=O)C(O)(c1ccccc1)c1ccccc1`, the molecule was called inactive in assay [1], in [2], in [3] and in [7]. The Potency entry in assay [6], in [8] and in [9] was “inactive” throughout.

With `CC(C)=CC1C(C(=O)OCc2cccc(Oc3ccccc3)c2)C1(C)C` (configuration not stated), the result in assay [1], in assay [2], in assay [3] and in [7] was inactive. Further, the Potency result in [6], in [8] and in [9] was “inactive” throughout.

Turning to `C=CCN1CC[C@]23c4c5ccc(O)c4O[C@H]2C(=O)CC[C@@]3(O)[C@H]1C5`, the outcome in assay [1], in assay [2], in assay [3] and in [7] was inactive. Besides, the Potency entry in assay [6], in [8] and in assay [9] was “inactive” each time.

On to `CN1CC(=O)N/C1=N/C(=O)Nc1cccc(Cl)c1`, for which the outcome in assay [1], in [2] and in assay [3] was inactive. Besides, the Potency entry in assay [4] and in [5] was “inactive” each time.

Turning to `Cn1ccc2cc3c(cc21)CCN3C(=O)Nc1cccnc1`, the molecule was called inactive in [1], in [2] and in assay [3]. The Potency entry in assay [4] and in assay [5] was “inactive” in each case.

On to `CC(C)(C)NCC(O)c1cc(Cl)c(N)c(Cl)c1` (configuration not stated), for which the call in [1], in assay [2], in assay [3] and in assay [7] was inactive. Besides, the Potency result in assay [6], in assay [8] and in assay [9] was “inactive” in each case.

As for `Nc1ccncc1`, the molecule was classed as inactive in assay [1], in assay [2], in [3] and in [7]. For the same molecule, the Potency entry in assay [6], in assay [8] and in [9] was “inactive” each time.

For the molecule `C[C@]12CCC(=O)C(O)=C1CC[C@@H]1[C@@H]2CC[C@]2(C)C(=O)CC[C@@H]12`, the call in assay [1], in [2], in [3] and in assay [7] was inactive. The Potency result in assay [4], in assay [5], in [13], in assay [14] and in assay [15] was “inactive” throughout.

As to `O=C1Nc2ccc(Cl)cc2[C@@](C#CC2CC2)(C(F)(F)F)O1`, the outcome in assay [1] and in assay [16] was inactive. Moreover, the half-maximal activity concentration (AC50) in [2] is 22.4 µM (active). Besides, the Potency in [4] is 42.9 µM (active); in assay [5], 48.1 µM (active).

On to `C=C(CC)C(=O)c1ccc(OCC(=O)O)c(Cl)c1Cl`, for which the call in [1] and in [16] was inactive. The AC50 in assay [2] is 15.8 µM (active).

As for `C[C@@H]1O[C@@H](O[C@H]2C[C@@H](O)[C@]3(CO)[C@H]4[C@H](O)C[C@]5(C)[C@@H](C6=CC(=O)OC6)CC[C@]5(O)[C@@H]4CC[C@]3(O)C2)[C@H](O)[C@H](O)[C@H]1O`, the molecule was called inactive in [1] and in assay [7]. The AC50 in assay [2] was 0.708 µM (active). Moreover, the cell viability, % of control (lower = more cytotoxic) in assay [10] is 26%. For the same molecule, the Potency in assay [11] was 0.0418 µM (active); in assay [12] it was 0.0372 µM (active); in assay [8] it was 158 nM (active) and 63.1 nM (active); in [9], 65.1 nM (active) and 51.7 nM (active).
